Source: the supplement of paper PMC9262897, “Low-cost anti-mycobacterial drug discovery using engineered E. coli” (Nature Communications, 2022)
Where a name gives a salt, the structure may show the parent alone. ± gives the standard deviation of the averaged measurements.

test system: E. coli TESEC Mtb DapB; assay: growth (OD600 after 10 h); higher = more growth (less inhibition); details: arabinose induction (level): High; compound 0.1 mM; raw OD600 reference: median of DMSO wells […], cell-free background 0.041
Experimental: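 TESEC E. coli strains in which the native enzyme is deleted and replaced by arabinose-inducible Mtb Asd, DapB, CysH or TrpD, each grown in its selective medium. Strains were screened against the Prestwick library at 0.1 mM and 1% DMSO in 384-well format at low and high arabinose induction. Growth is read as OD600 after 10 h in triplicate.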

`N[C@@H](Cc1ccc(O)c(O)c1)C(=O)O` [Levodopa] and `CCN(CC)C(=O)c1ccc(O)c(OC)c1` [Ethamivan] are within error of each other in growth: 0.195 ± 0.0078 for the first, 0.196 ± 0.0081 for the second.

`COC(=O)Nc1nc2cc(C(=O)c3ccccc3)ccc2[nH]1` [Mebendazole] and `COC(c1ccccc1)(c1ccccc1)[C@H](Oc1nc(C)cc(C)n1)C(=O)O` [Ambrisentan] are within error of each other in growth: 0.206 ± 0.017 for the first, 0.191 ± 0.016 for the second.

First: C1N2CN3CN1CN(C2)C3 [Methenamine]
Second: Cc1cc(C2CCCCC2)n(O)c(=O)c1 [Ciclopirox ethanolamine]
The growth of the first is higher: 0.204 ± 0.0098 for the first, 0.0626 ± 0.011 for the second.

First: CN[C@@H]1[C@H](O)[C@H](NC)[C@H]2O[C@@]3(O)C(=O)C[C@@H](C)O[C@H]3O[C@@H]2[C@H]1O [Spectinomycin dihydrochloride]
Second: CC1(C)S[C@@H]2[C@H](NC(=O)[C@H](N)c3ccc(O)cc3)C(=O)N2[C@H]1C(=O)O [Amoxicillin]
The growth of the first is lower: 0.0987 ± 0.0037 for the first, 0.217 ± 0.029 for the second.

First: Nc1ccc(S(=O)(=O)c2ccc(N)cc2)cc1 [Dapsone]
Second: Nc1ccc(S(=O)(=O)Nc2cnc3ccccc3n2)cc1 [Sulfaquinoxaline sodium salt]
The growth of the first is higher: 0.214 ± 0.0025 for the first, 0.181 ± 0.012 for the second.

`O=C(OCCOCCO)c1ccccc1Nc1cccc(C(F)(F)F)c1` [Etofenamate] and `CCCCOc1ccc(CC(=O)NO)cc1` [Bufexamac] are within error of each other in growth: 0.0997 ± 0.078 for the first, 0.18 ± 0.013 for the second.

First: Clc1ccc(CO/N=C(\Cn2ccnc2)c2ccc(Cl)cc2Cl)c(Cl)c1 [Oxiconazole Nitrate]
Second: CN1CCc2c(c3ccccc3n2Cc2ccccc2)C1 [Mebhydroline 1,5-naphtalenedisulfonate]
The growth of the first is lower: 0.0621 ± 0.0016 for the first, 0.187 ± 0.017 for the second.

Going from `CCCCC[C@H](O)/C=C/[C@H]1[C@H](O)CC(=O)[C@@H]1CCCCCCC(=O)O` [Alprostadil] to `CC1=C(/C=C/C(C)=C/C=C/C(C)=C\C(=O)O)C(C)(C)CCC1` [Isotretinoin], the growth rises from 0.154 ± 0.008 to 0.185 ± 0.018.

Going from `CC=C(C)C(=O)OC1C(OC(C)=O)C2(CO)C(O)CC3(C)C(=CCC4C5(C)CCC(OC6OC(C(=O)O)C(OC7OC(CO)C(O)C(O)C7O)C(O)C6OC6OC(CO)C(O)C(O)C6O)C(C)(CO)C5CCC43C)C2CC1(C)C` (stereo not drawn) [Beta-Escin] to `CNCCCC12CCC(c3ccccc31)c1ccccc12` [Maprotiline hydrochloride], the growth falls from 0.329 ± 0.018 to 0.1849 ± 0.0011.

`CCCc1cc(C(N)=S)ccn1` [Prothionamide] and `Cc1cc(C)nc(NS(=O)(=O)c2ccc(N)cc2)n1` [Sulfamethazine sodium salt] are within error of each other in growth: 0.208 ± 0.013 for the first, 0.191 ± 0.0082 for the second.

same assay, conditions: arabinose induction (level): Low; compound 0.1 mM; raw OD600 reference: median of DMSO wells 0.227, cell-free background 0.041

First: N[C@@H](Cc1ccc(O)c(O)c1)C(=O)O [Levodopa]
Second: CCN(CC)C(=O)c1ccc(O)c(OC)c1 [Ethamivan]
The growth of the first is lower: 0.209 ± 0.013 for the first, 0.2251 ± 0.0019 for the second.

`COC(=O)Nc1nc2cc(C(=O)c3ccccc3)ccc2[nH]1` [Mebendazole] and `COC(c1ccccc1)(c1ccccc1)[C@H](Oc1nc(C)cc(C)n1)C(=O)O` [Ambrisentan] are within error of each other in growth: 0.273 ± 0.053 for the first, 0.234 ± 0.021 for the second.

First: C1N2CN3CN1CN(C2)C3 [Methenamine]
Second: Cc1cc(C2CCCCC2)n(O)c(=O)c1 [Ciclopirox ethanolamine]
The growth of the first is higher: 0.218 ± 0.035 for the first, 0.05427 ± 0.00029 for the second.

First: CN[C@@H]1[C@H](O)[C@H](NC)[C@H]2O[C@@]3(O)C(=O)C[C@@H](C)O[C@H]3O[C@@H]2[C@H]1O [Spectinomycin dihydrochloride]
Second: CC1(C)S[C@@H]2[C@H](NC(=O)[C@H](N)c3ccc(O)cc3)C(=O)N2[C@H]1C(=O)O [Amoxicillin]
The growth of the first is lower: 0.104 ± 0.013 for the first, 0.259 ± 0.046 for the second.

`Nc1ccc(S(=O)(=O)c2ccc(N)cc2)cc1` [Dapsone] and `Nc1ccc(S(=O)(=O)Nc2cnc3ccccc3n2)cc1` [Sulfaquinoxaline sodium salt] are within error of each other in growth: 0.25 ± 0.058 for the first, 0.204 ± 0.022 for the second.

First: O=C(OCCOCCO)c1ccccc1Nc1cccc(C(F)(F)F)c1 [Etofenamate]
Second: CCCCOc1ccc(CC(=O)NO)cc1 [Bufexamac]
The growth of the first is lower: 0.0543 ± 0.0018 for the first, 0.222 ± 0.088 for the second.

Compared with `Clc1ccc(CO/N=C(\Cn2ccnc2)c2ccc(Cl)cc2Cl)c(Cl)c1` [Oxiconazole Nitrate], `CN1CCc2c(c3ccccc3n2Cc2ccccc2)C1` [Mebhydroline 1,5-naphtalenedisulfonate] is higher in growth: 0.0618 ± 0.0051 for the first, 0.207 ± 0.0028 for the second.

`CCCCC[C@H](O)/C=C/[C@H]1[C@H](O)CC(=O)[C@@H]1CCCCCCC(=O)O` [Alprostadil] and `CC1=C(/C=C/C(C)=C/C=C/C(C)=C\C(=O)O)C(C)(C)CCC1` [Isotretinoin] are within error of each other in growth: 0.177 ± 0.032 for the first, 0.195 ± 0.014 for the second.

First: CC=C(C)C(=O)OC1C(OC(C)=O)C2(CO)C(O)CC3(C)C(=CCC4C5(C)CCC(OC6OC(C(=O)O)C(OC7OC(CO)C(O)C(O)C7O)C(O)C6OC6OC(CO)C(O)C(O)C6O)C(C)(CO)C5CCC43C)C2CC1(C)C (stereo not drawn) [Beta-Escin]
Second: CNCCCC12CCC(c3ccccc31)c1ccccc12 [Maprotiline hydrochloride]
The growth of the first is higher: 0.323 ± 0.0085 for the first, 0.211 ± 0.011 for the second.

`CCCc1cc(C(N)=S)ccn1` [Prothionamide] and `Cc1cc(C)nc(NS(=O)(=O)c2ccc(N)cc2)n1` [Sulfamethazine sodium salt] are within error of each other in growth: 0.221 ± 0.036 for the first, 0.269 ± 0.022 for the second.
